System: Rat fibroblasts (CREF)
Assay: Peg3 promoter luciferase inhibitors, potency, dose response, cell-based, HeLa, CREF/GAPDH counter-screen panel (AID 624167)
Settings: CREF/GAPDH counter-screens; run 1, dose range 1, at 100 µM (top of the series)

How did the inhibition turn out when `CCCC(=O)NC(c1ccc(Cl)cc1)c1ccc2cccnc2c1O` (stereo not drawn) was run?
Its inhibition is 12.3%.

For `O=C(O)c1ccc(N/N=C/c2ccc3nccnc3c2)cc1`, which inhibition is on record?
The inhibition was 58.2%.

For `CN=c1sc2c(n1C)C(=O)c1ccccc1C2=O`, which inhibition is on record?
Its inhibition is 97.8%.

Which inhibition does the source give for `CCCCCCN1C=C/C(=C\C=C(C#N)C#N)c2ccccc21` here?
The inhibition was 43.7%.

`Oc1c(I)cc(Cl)c2cccnc12` was tested. Which inhibition did it give?
The inhibition was 87%.

`COc1ccc(S(=O)(=O)/N=C2\C=C(Nc3ccc(O)cc3)C(=O)c3ccccc32)cc1` was tested. Which inhibition did it give?
Its inhibition is 101%.

With `COC1CC(C)C(OC)c2cc(O)cc(c2O)NC(=O)C(C)=CC=CC(C)C(OC(N)=O)C(C)=CC(C)C1OC` (stereo not drawn) as the compound, how does the inhibition read?
The inhibition was 97.1%.

Which inhibition does the source give for `CC(=O)NC(c1ccc(Cl)cc1)c1ccc2cccnc2c1O` (stereo not drawn) here?
Its inhibition is 4.58%.

Which inhibition does the source give for `O=C(Nc1ccc(Cc2ccncc2)cc1)c1ccc([N+](=O)[O-])o1` here?
Its inhibition is 100%.

Which inhibition does the source give for `COC1=CC(=O)c2c(ccc3ncnc(N)c23)C1=O` here?
Its inhibition is 101%.

How did the inhibition turn out when `NC1=C(Br)C(=O)c2ncccc2C1=O` was run?
Its inhibition is 98.1%.

With `Cc1ccc(-c2cc3c(N=O)c4ccccc4c-3n[nH]2)cc1` as the compound, how does the inhibition read?
Its inhibition is 87.3%.

`CC(=O)c1ccc(-c2cnc3c(NC=O)cc(-c4ccccc4Oc4ccccc4)cn23)cc1` was tested. Which inhibition did it give?
Its inhibition is -25.1%.

With `O=C(N/N=C/c1cc([N+](=O)[O-])ccc1O)c1ccc(COc2ccc3c(c2)CCC3)o1` as the compound, how does the inhibition read?
Its inhibition is 29.5%.

With `COC1=C(Br)C(=O)c2ncccc2C1=O` as the compound, how does the inhibition read?
Its inhibition is 95.3%.

`CN(C)c1ccc(/C=C/c2ccc3c4ccccc4ccc3[n+]2-c2ccccc2)cc1` was tested. Which inhibition did it give?
The inhibition was 101%.

For `O=C(Nc1ccccc1)c1nc[nH]c1C(=O)NCCCCCCNC(=O)c1[nH]cnc1C(=O)Nc1ccccc1`, which inhibition is on record?
Its inhibition is -4.97%.

For `O=C(/C=C/c1ccccc1)Nc1cccc(C(=O)O)c1`, which inhibition is on record?
The inhibition was 96.8%.

How did the inhibition turn out when `O=C(NCCc1ccccc1)c1ccc2c(c1)OCO2` was run?
Its inhibition is 93.9%.

`COc1ccccc1CNCC(O)Cn1c2ccccc2c2ccccc21` (stereo not drawn) was tested. Which inhibition did it give?
The inhibition was 99.2%.

With `CN(C)S(=O)(=O)c1ccc(-c2csc(N/N=C/c3ccc(O)cc3)n2)cc1` as the compound, how does the inhibition read?
Its inhibition is 97.4%.

`CN(C)CC1CCC/C(=C\c2ccc(OC(=O)c3ccc(Cl)cc3)cc2)C1=O` (stereo not drawn) was tested. Which inhibition did it give?
Its inhibition is 51.4%.

With `Cc1c(C)c2ccc(OCC(=O)Nc3ccccn3)c(C)c2oc1=O` as the compound, how does the inhibition read?
Its inhibition is 98.5%.

For `O=C(O)c1ccc(N/N=C/c2ccc3c(c2)OCO3)cc1`, which inhibition is on record?
The inhibition was 67.2%.

How did the inhibition turn out when `CC1CC(C)C(=O)C(C(CC2CC(=O)NC(=O)C2)OC(=O)CC(=O)c2ccccc2)C1` (stereo not drawn) was run?
Its inhibition is 44.6%.

How did the inhibition turn out when `CC(=O)NC(c1ccc(Cl)cc1Cl)c1ccc2cccnc2c1O` (stereo not drawn) was run?
The inhibition was -0.0688%.

How did the inhibition turn out when `O=C(O)c1ccc(N/N=C/c2ccc(OC(=O)c3cccc(Cl)c3)cc2)cc1` was run?
Its inhibition is 46.5%.

Which inhibition does the source give for `CCCC(=O)NC(c1ccc(OC)cc1)c1ccc2cccnc2c1O` (stereo not drawn) here?
Its inhibition is 28.1%.

Which inhibition does the source give for `CCCCC(=O)NC(c1ccccc1OC)c1ccc2cccnc2c1O` (stereo not drawn) here?
The inhibition was -8.76%.

How did the inhibition turn out when `Cc1cc(C(=O)Nc2cccc(C(=O)O)c2)oc1C` was run?
Its inhibition is 49.8%.

`CN=c1scc(-c2ccccc2F)n1/N=C/c1ccc[nH]1` was tested. Which inhibition did it give?
The inhibition was 100%.

How did the inhibition turn out when `Cc1nc(-c2ccc(NC(=O)c3ccco3)cc2)cs1` was run?
Its inhibition is 93.3%.

For `CCCC(=O)NC(c1ccc(C(C)C)cc1)c1ccc2cccnc2c1O` (stereo not drawn), which inhibition is on record?
Its inhibition is 17.4%.

With `CCCSc1ccc2nc(-c3ccccc3)cn2c1` as the compound, how does the inhibition read?
The inhibition was 92.4%.

How did the inhibition turn out when `CC1=NOC(=O)/C1=C\c1ccc(-c2ccccc2Br)o1` was run?
Its inhibition is 94.2%.

How did the inhibition turn out when `Cc1cc(S(=O)(=O)c2ccc(Cl)cc2)nc(S(=O)(=O)c2ccc(Cl)cc2)c1C#N` was run?
The inhibition was 98.2%.

`CCC(c1ccc(O)c(O)c1)C(CC)c1ccc(O)c(O)c1` (stereo not drawn) was tested. Which inhibition did it give?
The inhibition was 100%.

With `O=C(COc1ccc2c(c1)CCC2)Nc1ccccn1` as the compound, how does the inhibition read?
The inhibition was 97.5%.

With `CCOc1cccc(/C=N/NC(=S)Nc2cc(S(=O)(=O)N3CCOCC3)ccc2N2CCOCC2)c1O` as the compound, how does the inhibition read?
The inhibition was 26.2%.

System: Rat fibroblasts (CREF)
Assay: as above
Settings: CREF/GAPDH counter-screens; run 2, dose range 1, at 100 µM (top of the series)

How did the inhibition turn out when `CCCC(=O)NC(c1ccc(Cl)cc1)c1ccc2cccnc2c1O` (stereo not drawn) was run?
Its inhibition is 28.1%.

How did the inhibition turn out when `O=C(O)c1ccc(N/N=C/c2ccc3nccnc3c2)cc1` was run?
Its inhibition is 45.3%.

With `CN=c1sc2c(n1C)C(=O)c1ccccc1C2=O` as the compound, how does the inhibition read?
Its inhibition is 98.9%.

Which inhibition does the source give for `CCCCCCN1C=C/C(=C\C=C(C#N)C#N)c2ccccc21` here?
The inhibition was 89.7%.

With `Oc1c(I)cc(Cl)c2cccnc12` as the compound, how does the inhibition read?
Its inhibition is 85.5%.

How did the inhibition turn out when `COc1ccc(S(=O)(=O)/N=C2\C=C(Nc3ccc(O)cc3)C(=O)c3ccccc32)cc1` was run?
Its inhibition is 97.4%.

With `COC1CC(C)C(OC)c2cc(O)cc(c2O)NC(=O)C(C)=CC=CC(C)C(OC(N)=O)C(C)=CC(C)C1OC` (stereo not drawn) as the compound, how does the inhibition read?
Its inhibition is 98.6%.

How did the inhibition turn out when `CC(=O)NC(c1ccc(Cl)cc1)c1ccc2cccnc2c1O` (stereo not drawn) was run?
Its inhibition is 23%.

For `O=C(Nc1ccc(Cc2ccncc2)cc1)c1ccc([N+](=O)[O-])o1`, which inhibition is on record?
Its inhibition is 99.5%.

`COC1=CC(=O)c2c(ccc3ncnc(N)c23)C1=O` was tested. Which inhibition did it give?
Its inhibition is 100%.

For `NC1=C(Br)C(=O)c2ncccc2C1=O`, which inhibition is on record?
Its inhibition is 98.6%.

`Cc1ccc(-c2cc3c(N=O)c4ccccc4c-3n[nH]2)cc1` was tested. Which inhibition did it give?
Its inhibition is 78.5%.

How did the inhibition turn out when `CC(=O)c1ccc(-c2cnc3c(NC=O)cc(-c4ccccc4Oc4ccccc4)cn23)cc1` was run?
The inhibition was 94.9%.

How did the inhibition turn out when `O=C(N/N=C/c1cc([N+](=O)[O-])ccc1O)c1ccc(COc2ccc3c(c2)CCC3)o1` was run?
Its inhibition is 55.1%.

`COC1=C(Br)C(=O)c2ncccc2C1=O` was tested. Which inhibition did it give?
The inhibition was 97.8%.

Which inhibition does the source give for `CN(C)c1ccc(/C=C/c2ccc3c4ccccc4ccc3[n+]2-c2ccccc2)cc1` here?
The inhibition was 100%.

For `O=C(Nc1ccccc1)c1nc[nH]c1C(=O)NCCCCCCNC(=O)c1[nH]cnc1C(=O)Nc1ccccc1`, which inhibition is on record?
Its inhibition is -1.9%.

Which inhibition does the source give for `O=C(/C=C/c1ccccc1)Nc1cccc(C(=O)O)c1` here?
Its inhibition is 95.7%.

For `O=C(NCCc1ccccc1)c1ccc2c(c1)OCO2`, which inhibition is on record?
The inhibition was 93.7%.

With `COc1ccccc1CNCC(O)Cn1c2ccccc2c2ccccc21` (stereo not drawn) as the compound, how does the inhibition read?
Its inhibition is 98.9%.

With `CN(C)S(=O)(=O)c1ccc(-c2csc(N/N=C/c3ccc(O)cc3)n2)cc1` as the compound, how does the inhibition read?
Its inhibition is 98.8%.

`CN(C)CC1CCC/C(=C\c2ccc(OC(=O)c3ccc(Cl)cc3)cc2)C1=O` (stereo not drawn) was tested. Which inhibition did it give?
Its inhibition is -21.7%.

Which inhibition does the source give for `Cc1c(C)c2ccc(OCC(=O)Nc3ccccn3)c(C)c2oc1=O` here?
Its inhibition is 97.8%.

With `O=C(O)c1ccc(N/N=C/c2ccc3c(c2)OCO3)cc1` as the compound, how does the inhibition read?
The inhibition was 62.5%.

With `CC1CC(C)C(=O)C(C(CC2CC(=O)NC(=O)C2)OC(=O)CC(=O)c2ccccc2)C1` (stereo not drawn) as the compound, how does the inhibition read?
Its inhibition is 23.7%.

For `CC(=O)NC(c1ccc(Cl)cc1Cl)c1ccc2cccnc2c1O` (stereo not drawn), which inhibition is on record?
The inhibition was 0.461%.

Which inhibition does the source give for `O=C(O)c1ccc(N/N=C/c2ccc(OC(=O)c3cccc(Cl)c3)cc2)cc1` here?
The inhibition was 40%.

With `CCCC(=O)NC(c1ccc(OC)cc1)c1ccc2cccnc2c1O` (stereo not drawn) as the compound, how does the inhibition read?
Its inhibition is 99.5%.

How did the inhibition turn out when `CCCCC(=O)NC(c1ccccc1OC)c1ccc2cccnc2c1O` (stereo not drawn) was run?
The inhibition was 5.38%.

For `Cc1cc(C(=O)Nc2cccc(C(=O)O)c2)oc1C`, which inhibition is on record?
Its inhibition is 52.7%.

`CN=c1scc(-c2ccccc2F)n1/N=C/c1ccc[nH]1` was tested. Which inhibition did it give?
The inhibition was 100%.

With `Cc1nc(-c2ccc(NC(=O)c3ccco3)cc2)cs1` as the compound, how does the inhibition read?
Its inhibition is 95.8%.

Which inhibition does the source give for `CCCC(=O)NC(c1ccc(C(C)C)cc1)c1ccc2cccnc2c1O` (stereo not drawn) here?
Its inhibition is 7.77%.

How did the inhibition turn out when `CCCSc1ccc2nc(-c3ccccc3)cn2c1` was run?
The inhibition was 95.7%.

`CC1=NOC(=O)/C1=C\c1ccc(-c2ccccc2Br)o1` was tested. Which inhibition did it give?
Its inhibition is 53.8%.

Which inhibition does the source give for `Cc1cc(S(=O)(=O)c2ccc(Cl)cc2)nc(S(=O)(=O)c2ccc(Cl)cc2)c1C#N` here?
The inhibition was 98.8%.

How did the inhibition turn out when `CCC(c1ccc(O)c(O)c1)C(CC)c1ccc(O)c(O)c1` (stereo not drawn) was run?
Its inhibition is 97.1%.

With `O=C(COc1ccc2c(c1)CCC2)Nc1ccccn1` as the compound, how does the inhibition read?
The inhibition was 94.5%.

For `CCOc1cccc(/C=N/NC(=S)Nc2cc(S(=O)(=O)N3CCOCC3)ccc2N2CCOCC2)c1O`, which inhibition is on record?
The inhibition was 48.3%.

From PubChem BioAssay
